Shown are actives, neighbours in structure and some others; about 17% of the full set was active somewhere.
S2 tox = reduces viability in counter-screen for ATXN expression inhibitors; S2 cells (HEK-293 line with an ATXN2-luciferase reporter) viability, CellTiter-Fluor protease fluorescence, 24 h; Potency, µM (doses to about 56.7 µM), most hits filed as cytotoxic; 0.49% of 400,000 active; also: nearly all actives have a fitted effect of over 40% in size
HepG2 viability = counter-screen for TGF-b inhibitors: cytotoxicity in HepG2 cells | HepG2 CAGA-GFP viability, ATP luminescence, 18 h | Potency, µM (highest dose often 46.1 µM), inactives show top-dose activity change, negative = cytotoxicity, hits mostly cytotoxic | 0.76% of 410,000 active | AID 588856
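HepG2 CAGA-GFP cells (1000/well, DMEM with 1% FBS) received compound, then TGF-beta at 500 pg/mL final, and were incubated 18 hours at 37 degrees C. Viability was read by CellTiter-Glo luminescence. Media-only wells were set as complete cell-killing and DMSO as no toxicity.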
ATXN2 expr inh = reduces ATXN2 reporter expression in HEK-293 cells; HEK-293 ATXN2-luciferase reporter, luminescence, 24 h; 0.72% of 360,000 active; Potency, µM (titrated, usually from 57 µM), for the others: at the top dose activity change, negative = inhibition, actives largely listed as inhibitors; also: % is scaled to controls: 0 for no effect and ±100 for the full control effect; nearly all actives have a fitted effect of over 55% in size
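qHTS (up to 57 uM final) was run with 24 h compound exposure of reporter cells at 37 °C. Each well was multiplexed: SteadyGlo luminescence measured ATXN2-luciferase expression after a fluorogenic Gly-Phe-AFC viability readout (25 uM final).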
DT40 TDP1 CPT = growth inhibition of DT40 Tdp1-/-;hTDP1 cells with camptothecin (screen for TDP1 inhibitors); chicken DT40 Tdp1-/-;hTDP1 cells + 20 nM CPT, ATP luminescence, 48 h; Potency, µM (doses to about 46.2 µM), inactives show at the top dose activity change, negative = growth inhibition, hits mostly inhibitors; 12% of 420,000 active; also: % is scaled to controls: 0 for no effect and ±100 for the full control effect; nearly all actives have a fitted effect of over 55% in size
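Cell growth measured by CellTiter-Glo luminescence after a minimum 48 h, 37 C compound exposure with 20 nM CPT in Tdp1-knockout DT40 cells stably expressing hTDP1, seeded 400/well; qHTS titration format.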
TDP1 cell noCPT = qHTS for Inhibitors of human tyrosyl-DNA phosphodiesterase 1 (TDP1): qHTS in cells in absence of CPT; DT40 Tdp1-/- hTDP1 cells, no CPT, ATP luminescence, 48 h; 15% of 420,000 active; Potency, µM (doses to about 46.2 µM), inactives show top-dose activity change, negative = growth inhibition, most hits filed as inhibitors; also: % is scaled to controls: 0 for no effect and ±100 for the full control effect; nearly all actives have a fitted effect of over 55% in size
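Cells were dispensed at 400 per well, compounds added by pin tool, plates incubated ≥48 hr at 37 °C, then CellTiter-Glo added for 30 min at room temperature before luminescence reading. Line: DT40 Tdp1-/- complemented with hTDP1; camptothecin omitted.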
TGFb inhibitor = inhibitors of TGF-b signaling | HepG2 CAGA-GFP TGF-b/SMAD3 reporter, GFP fluorescence, 18 h; TGF-beta stimulated, 500 pg/mL final | Potency, µM (top dose mostly 46.1 µM), without a hit: top-dose activity, negative = inhibition, usual class: inhibitors | 1.2% of 410,000 active; also: % is scaled to controls: 0 for no effect and ±100 for the full control effect; nearly all actives have a fitted effect of over 65% in size
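Cell-based qHTS in HEPG2 carrying a CAGA-GFP Smad reporter; compounds added before 500 pg/mL final TGF-beta, 18 h incubation at 37 degrees C, GFP fluorescence quantified per cell by imaging cytometry.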
An asterisk follows results filed as active; i = inactive; ? = inconclusive; nt = no result given; [ ] = dose if it differs, or a comment. Calls follow the shape of the dose curve; as a rule, active = well fitted curve in the direction sought with a large enough effect; inconclusive = small, poorly fitted or top-dose-only effect, or another doubt; inactive = no such curve, though single readings can be large; an effect the other way counts as inactive or inconclusive. Potency is read from the fitted curve at half-maximal effect.

SMILES | S2 tox | HepG2 viability | ATXN2 expr inh | DT40 TDP1 CPT | TDP1 cell noCPT | TGFb inhibitor
Cc1ccc(-n2ncc3c2CCCC3NC(=O)c2csnn2)cc1C (centres undefined) | i | -6% | -7% | ? | ? | -4%
COc1ccc(C(=O)N(Cc2ccco2)Cc2cc3cc(C)ccc3[nH]c2=O)cc1OC | i | 3% | 7% | ? | 16µM* | 19%
O=c1nc2s/c(=C\c3ccc(-c4ccccc4[N+](=O)[O-])o3)c(=O)n2nc1-c1ccccc1 | ? | 7% | 3% | 2% | -7% | 2%
Cn1c(=O)n(C)c2cc(S(=O)(=O)NCc3ccccc3)ccc21 | i | 0% | -13% | ? | ? | 14%
Cc1ccc(C(=O)NCC(=O)N(C)Cc2ccccc2C)s1 | i | -17% | nt | 2% | -3% | -4%
CC(C)(C)C(=O)N1CCN(S(=O)(=O)c2ccc3c(c2)OCCCO3)CC1 | i | -3% | -10% | ? | 18µM* | -12%
S=C(Nc1ccc(Cl)cc1)c1nc2ccccc2s1 | i | -20% | 26% | ? | 15µM* | -3%
Cc1nc2ccccn2c1-c1ccnc(=S)[nH]1 | i | -58% | 0% | 5.8µM* | 23µM* | 0%
COc1ccc(S(=O)(=O)N=N/C=C2\C=CC=CN2O)cc1OC | i | 0% | nt | -11% | -1% | -3%
NC(CO)c1csc(Nc2ccc(C(F)(F)F)cn2)n1 (centres undefined) | i | -33% | 14% | ? | ? | -1%
O=[N+]([O-])c1ccc2c(c1)N([O-])C1(CCCCC1)[N+]2=O | i | 28% | -23% | 26µM* | ? | -2%
Cc1ccc(-n2nc3c(=O)n(C(C)C(=O)NCCC4=CCCCC4)nc(C)c3c2C)cc1 (centres undefined) | i | -45% | nt | ? | ? | ?
CCOC(=O)c1c(C)[nH]c(C)c1S(=O)(=O)NCC(=O)Nc1ccc(C)cc1C | i | -25% | 3% | -25% | -13% | ?
COc1ccc(NC(=O)c2nc(SCc3ccc(F)cc3)ncc2Cl)cc1 | nt | -5% | nt | -11% | ? | -4%
CCOC(=O)[C@]12CCC=C1N(Cc1ccccc1)C(=O)[C@H](CC(=O)NCCC(C)C)C2 | i | nt | 8% | 21µM* | ? | nt
CCN(CC)C(=S)S | nt | nt | nt | 24µM* | ? | nt
O=C(Cc1ccc(F)cc1)NCCc1csc(-c2cccc(F)c2)n1 | i | -24% | -29% | ? | ? | -29%
Cc1ccc(C(=O)NCCSc2ccccc2)cc1S(=O)(=O)Nc1ccccc1 | i | -23% | -16% | -23% | -27% | 0%
O=C(C(O)c1ccccc1)N1N=C(c2ccccc2)CC1(O)C(F)(F)F (centres undefined) | i | -6% | -12% | 8% | ? | 0%
COc1ccc(-c2ccc3c(c2)c(Sc2ccccc2)c(-c2ccccc2)n3C)cc1 | i | nt | -1% | ? | -29% | nt
CCC(NC(=O)Cc1cccs1)c1ccccc1 (centres undefined) | i | 3% | -12% | -25% | -9% | 4%
COc1ccccc1NC(=O)N(Cc1ccco1)Cc1cc2cccc(C)c2[nH]c1=O | i | -22% | -11% | 16µM* | 29µM* | ?
CCn1c(=O)c2cc(C(=O)NCCCN3CCC(C)CC3)sc2c2ccccc21 | ? | -19% | ? | 23µM* | 18µM* | 45%
NC1CCN(c2c(F)cc3c(=O)c(C(=O)O)cn(C4CC4)c3c2Cl)C1 (centres undefined) | i | 29% | nt | 7.3µM* | 6.5µM* | 18%
COc1ccc(CCNC(=O)CSc2nnc3ccc(-c4cccnc4)nn23)cc1OC | i | -3% | -2% | -1% | 24% | 19%
SMILES | S2 tox | HepG2 viability | ATXN2 expr inh | DT40 TDP1 CPT | TDP1 cell noCPT | TGFb inhibitor
O=S(=O)(c1ccc(F)cc1)N(Cc1nc(-c2ccc(Cl)cc2)no1)C1CCCCC1 | nt | 4% | nt | ? | 26µM* | -6%
COc1ccccc1/C=C/CN1CCN(Cc2ccc(F)cc2)C(CCO)C1 (centres undefined) | i | -4% | -17% | ? | 18µM* | ?
O=C(OCc1ccccc1)C1CCN(S(=O)(=O)c2cccs2)CC1 | i | -1% | nt | -29% | -3% | -3%
COc1ccc(S(=O)(=O)NC(=O)C2(C)CCN2C(=O)Cc2cc(C)cc(C)c2)cc1OC (centres undefined) | i | 11% | 13% | 1% | 4% | 13%
CCOC(=O)c1c(NC(=O)COC(=O)CCOc2cc(C)ccc2C)sc(C(=O)N(C)C)c1C | i | 4% | -8% | -5% | -5% | 4%
CC(=O)Nc1cc(-c2ccc(F)cc2)cn2c(-c3ccc(F)cc3)cnc12 | i | -2% | -7% | 16µM* | 18µM* | -3%
CCOc1ccc(CNc2cc(C)nc3nc(-c4cccc(C)c4)nn23)cc1OC | nt | -60% | nt | ? | 18µM* | nt
COc1cc(C(=O)Nc2cc(C)nn2-c2ccccc2)cc(OC)c1OC | i | -17% | 6% | -35% | ? | -24%
CC(=O)Nc1cc(-c2cccc(N)c2)cn2c(-c3ccc(C(C)=O)cc3)cnc12 | ? | -2% | 8% | ? | 10µM* | 4%
O=C(CC1CC2CCC1C2)N1CCN(S(=O)(=O)c2ccc(C(F)(F)F)cc2)CC1 (centres undefined) | i | -11% | nt | -2% | ? | -4%
COc1ccc(C=NNC(=O)c2cc(C)oc2C)cc1O | i | -41% | 8% | ? | 16µM* | -18%
CC(=O)N1CCc2cc(NC(=O)C3(C)CCN3Cc3ccccc3Cl)ccc21 (centres undefined) | i | -26% | -28% | -20% | ? | -6%
COC(=O)c1ccc2nc(-c3cccc(Cl)c3)c(Cc3ccsc3)n2c1 | ? | -20% | -13% | ? | 16µM* | ?

Screens (PubChem BioAssay)
